From the supplement of paper PMC6555819

What was measured:
Test in all cases: PBM binding z-score (relative to random genomic background probes); higher = stronger binding; sequences stand for … in GC…GCGATTGACAGCGTAGAATGAAGG
[1] = tested on: FXR:RXRa (NR concentration 270 nM, RXRa partner concentration 90 nM)
Procedure, shortened: (§1)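 Probes were double-stranded and carried 34-nt variable regions with direct-repeat seeds, single-nucleotide variants, half-site ablations and random human genomic background sequences, printed on custom Agilent 4×180K protein-binding microarrays. Arrays were incubated 1 h with ligand-free nuclear receptor dimers in PBS pH 7.4, 2% milk, 0.02% Triton X-100, 1 mM DTT, 0.2 mg/mL BSA and 0.4 mg/ml salmon testes DNA. Antibodies against each partner (one per run) detected binding, and scanned fluorescence was regression-normalized. Binding z-scores use the random background probes as reference.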

[2] = tested on: LXRa:RXRa (NR concentration 270 nM, RXRa partner concentration 90 nM)
Procedure, shortened: as §1

[3] = tested on: LXRa homodimer (NR concentration 270 nM)
Procedure, shortened: as §1

[4] = tested on: LXRb:RXRa (NR concentration 270 nM, RXRa partner concentration 90 nM)
Procedure, shortened: as §1

[5] = tested on: LXRb homodimer (NR concentration 270 nM)
Procedure, shortened: as §1

[6] = tested on: PPARa:RXRa (NR concentration 270 nM, RXRa partner concentration 90 nM)
Procedure, shortened: as §1

[7] = tested on: PPARg:RXRa (NR concentration 180 nM, RXRa partner concentration 90 nM)
Procedure, shortened: as §1

[8] = tested on: PPARg:RXRa 270nM:90nM, anti-RXR (NR concentration 270 nM, RXRa partner concentration 90 nM)
Procedure, shortened: as §1

[9] = tested on: PPARg:RXRa 30nM:10nM, anti-RXR (NR concentration 30 nM, RXRa partner concentration 10 nM)
Procedure, shortened: as §1

[10] = tested on: PPARg:RXRa 90nM:30nM, anti-RXR (NR concentration 90 nM, RXRa partner concentration 30 nM)
Procedure, shortened: as §1

Row | Sequence | PBM binding z-score [1] | PBM binding z-score [2] | PBM binding z-score [3] | PBM binding z-score [4] | PBM binding z-score [5] | PBM binding z-score [6] | PBM binding z-score [7] | PBM binding z-score [8] | PBM binding z-score [9] | PBM binding z-score [10]
1 | CATACAGGGTCAGCTAGGCCAGAGTCGGGACGGC | 4.49 | 3.06 | -0.0518 | 1.97 | 0.537 | 4.21 | 3.11 | 3.03 | 0.551 | 1.92
2 | AGAATGAGGTTATTAAGGTCAGGGAATTGCGGTC | 4.55 | 4.8 | 3.44 | 3.59 | 0.546 | 4.4 | 3.54 | 4.22 | 1.62 | 3.18
3 | CCTACTGGGCCACGAAAGGTCATGGATTCAGTGA | 3.62 | 5.06 | 3.79 | 4.07 | 0.209 | 4.97 | 4.97 | 5.27 | 2.28 | 4.77
4 | TCGAGTAGGATAGTCGGGGCATTCAGCCAACATA | -0.379 | -0.526 | -0.613 | -0.239 | -0.624 | -0.194 | -0.199 | 0.184 | 0.98 | 0.413
5 | GCGACTGGGGCATCAGCAGGTTACCAGAACTTAA | -0.204 | -0.156 | -0.341 | 0.413 | -1.13 | 1.04 | 0.791 | 0.667 | -0.35 | 0.126
6 | ATATGTAGGTTCGCTGGGGTCATTCAGACTAGGC | 4.11 | 3.93 | 1.89 | 4.28 | 1.4 | 4.69 | 2.95 | 3.83 | 1.2 | 2.91
7 | ATACCAAGGTGATCGCGAGGTCGTTGATACTAAC | 1.6 | 0.914 | 0.243 | 1.06 | -0.19 | 1.62 | 0.486 | 0.381 | -0.106 | 0.108
8 | CCTTACGGGTCACTGACAGATTATAGCATTTGGA | 5.42 | 3.4 | 0.418 | 3.31 | 0.248 | 5.28 | 4.31 | 4.42 | 1.59 | 3.46
9 | CCTACTGGGCCATTCAGCGGTCATTGATCATATG | -0.0404 | 0.756 | 3.78 | 0.208 | -0.516 | 0.727 | 0.533 | 0.538 | -0.375 | 0.242
10 | CCTTACGGGTCACGCCAGGTTATAGCATCGGAGT | 6.4 | 6.03 | 0.573 | 4.1 | -0.0774 | 5.57 | 6.03 | 6.08 | 2.72 | 4.76
11 | CCTACTGGGCCACGAAAGGTCTTTGATTCAGTGA | 0.186 | -0.153 | -0.487 | -0.225 | -1.08 | 1.31 | 1.84 | 1.99 | -0.0558 | 0.769
12 | CCGACTGGGGCATACGGTTACCATAAGCCAGCCC | -0.196 | -0.252 | -0.334 | -0.388 | -1.21 | 0.556 | 1.47 | 1.77 | 0.00419 | 1.13
13 | GCAGTCAGGTGAAACGCAGGTAACTCAGGGTGGC | 0.205 | -0.0689 | -0.816 | -0.344 | -1.08 | 0.614 | 0.152 | 0.222 | -0.525 | 0.166
14 | CGAACTAGGTCAGACCAGGACAGTGAAGGATGAT | 1.62 | 1.04 | -0.304 | 0.246 | -0.517 | 3.36 | 6.07 | 5.08 | 2.19 | 3.95
15 | GCTATTAGTTGAAAGGGCAAACGAATGATTCTCG | 0.733 | 0.93 | 0.494 | 1.13 | -0.0679 | 2.7 | 2.92 | 4.48 | 2.73 | 4.34
16 | ACTAGCAGCCCAAGGGTCACTCAAGATTAGTCCG | 2.27 | 2.63 | 0.353 | 2.75 | -0.34 | 3.14 | 2.69 | 3.61 | 1.43 | 3.21
17 | ATCGCTAGGTAAAGATAGTTCAGTGAATGCAAAT | -0.496 | 3.12 | -0.0972 | 0.21 | -0.672 | -0.0926 | 0.0549 | -0.523 | -0.376 | -0.332
18 | CCGACTGGGGCAAGGTTACCATGACGCACAGCCA | -0.0845 | 0.558 | 0.0292 | 0.445 | -1.06 | 1.87 | 2.78 | 3.14 | 1.24 | 2.47
19 | CGTCCAAGGTCATAGGAGGTCAGTGAAGACAGAT | 7.58 | 7.44 | 4.4 | 5.99 | 1.01 | 5.84 | 5.77 | 5.68 | 2.12 | 4.17
20 | CGTCCAAGGTCAGAGAGGTCTGTGAATGCCGAGT | 4.66 | 3.14 | 0.0313 | 2.1 | -0.51 | 3.92 | 2.27 | 2.64 | 0.0649 | 1.45
21 | CCTTACGGTTCACGAGGTTATAGCACGACGAGCG | 3.45 | 3.49 | 1.87 | 2.57 | 0.189 | 3.75 | 1.96 | 2.4 | 0.593 | 1.58
22 | TTAGCAAGGTGAGCTGAGGTCGTTGATCCAACTC | 0.796 | 1.32 | -0.635 | 0.393 | -0.992 | 1.72 | -0.0318 | 0.607 | -0.48 | 0.182
23 | TCTCGGAGGACACGAGGGTCAGAGCTTTCCAGAG | 0.856 | 0.365 | -0.438 | 0.47 | -1.32 | 1.46 | 0.145 | 1.07 | 1.75 | 1.17
24 | CGTCCAAGGTTAGAGAGGTCAGTGAATGCCGAGT | 2.67 | 3.01 | 1.94 | 2.48 | -0.312 | 3.11 | 0.589 | 1.66 | -0.029 | 0.655
